Broadly, the inhibition is the drop in the measured response relative to a control, in per cent.

Where “and” joins values, the source holds several entries; their conditions need not be identical. Equal entries are not always repeated. For part of these data: Results with a measured potency or affinity are listed apart.

This note sets out measurements from PubChem BioAssay.

Assay [1] in a line: polyglutamine-triggered caspase-3 activation inhibitors, cell-based (AID 1583). As to conditions: polyglutamine-induced caspase-3 activation, cell assay; stronger effect = higher value;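 tested at 10 µM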.
A short description of assay [2]: suppressors of polyQ aggregation in yeast, 75Q-TubU reporter (AID 1593). As to conditions: Yeast 75Q polyglutamine aggregation reporter.
Assay [3] is described as follows: rescue of polyQ-huntingtin neuronal dysfunction in worms, whole organism, C. elegans mechanosensory neurons, N-terminal huntingtin (AID 1599). As to conditions: touch response, stronger effect = higher value.
Assay [4] in a line: inhibitors of mitochondrial cytochrome c release, biochemical, purified mitochondria (AID 1603).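 Also: mouse liver mitochondria challenged with calcium chloride; signal normalized to the plate average as 100%.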 As to conditions: stronger effect = lower value.
A short description of assay [5]: inhibitors of polyQ protein aggregation (AID 1604). As to conditions: polyglutamine-induced protein aggregation inhibition assay; stronger effect = higher value; tested at 2.5 µM.

Regarding `CN(Cc1cnc2nc(N)nc(N)c2n1)c1ccc(C(=O)N[C@@H](CCC(=O)O)C(=O)O)cc1`, in assay [1], the inhibition is 25.6%. In assay [2], the score worked out at 0.69. Besides, in assay [3], the rescue above control is -10.9. In assay [4], the cytochrome c release ratio is 1.08. For the same molecule, in assay [5], the inhibition of aggregation is 74.6%.
Turning to `CN(Cc1cc(Br)cc(Br)c1N)C1CCCCC1`, the inhibition in assay [1] was found to be 50%. Further, the score in assay [2] is 1.59. Besides, the rescue above control in assay [3] is -1.24. In assay [4], the cytochrome c release ratio worked out at 1.12. The inhibition of aggregation in assay [5] was determined as 80.3%.
On to `O=C(Nc1ccc([N+](=O)[O-])cc1Cl)c1cc(Cl)ccc1O`, for which, in assay [1], the inhibition came out at 63.3%. In assay [2], this molecule gave a score of 1.5. Besides, in assay [3], the rescue above control was -13. In assay [4], the cytochrome c release ratio amounted to 0.91. Also, in assay [5], the inhibition of aggregation turned out to be 41.7%.
The like results for `O=C(O)CCCCCCCC(=O)O` were, in that order, -26.7%, 1.02, 10.4, 1.16 and 79.6%.
As for `O=c1cc(CO)occ1O`, the inhibition in assay [1] worked out at 12%. This molecule also returned a score in assay [2] of 1.29. The rescue above control in assay [3] is 10.1. Moreover, the cytochrome c release ratio in assay [4] was 0.94. In assay [5], the inhibition of aggregation was found to be 21.8%.
Take `CCC(=O)c1c(O)cc(O)cc1O`: in assay [1], the inhibition worked out at 6.37%. Moreover, the score in assay [2] is 0.94. In addition, in assay [3], the rescue above control is -3.67. Moreover, in assay [4], the cytochrome c release ratio is 1.29. Besides, in assay [5], the inhibition of aggregation amounted to 38.9%.
The like results for `Cc1c(C(N)=O)cc([N+](=O)[O-])cc1[N+](=O)[O-]` were, in that order, -1.96%, 1.25, 5.37, 1.17 and 82.7%.
Regarding `O=C(O)c1ccccc1O`, the inhibition in assay [1] worked out at 11.5%. For the same molecule, the score in assay [2] was found to be 0.77. In assay [3], the rescue above control was -5.04. Also, the cytochrome c release ratio in assay [4] was 0.97. The inhibition of aggregation in assay [5] was 56.1%.
The like results for `Nc1ccc(S(=O)(=O)Nc2ccnn2-c2ccccc2)cc1` were, in that order, -0.92%, 1.43, -6.57, 0.99 and 4.55%.
With `CC[N+](CC)(CC)CCOc1cccc(OCC[N+](CC)(CC)CC)c1OCC[N+](CC)(CC)CC`, the inhibition in assay [1] was found to be 2.37%. The same molecule came in with a score in assay [2] of 1.11. Moreover, the rescue above control in assay [3] worked out at 4.9. Besides, the cytochrome c release ratio in assay [4] amounted to 1.78. Moreover, in assay [5], the inhibition of aggregation came out at 83.6%.
In the case of `NS(=O)(=O)c1cc2c(cc1Cl)NC(C1CC3C=CC1C3)NS2(=O)=O` (stereo not given), the inhibition in assay [1] is 13%. The same molecule showed a score in assay [2] of 0.98. Further, the rescue above control in assay [3] amounted to 1.81. In assay [4], the cytochrome c release ratio stood at 1.07. Moreover, the inhibition of aggregation in assay [5] came to 5.88%.
Turning to `Nc1ccc(N=Nc2ccccc2)c(N)n1`, the inhibition in assay [1] was 8.8%. The score in assay [2] came to 1.35. The rescue above control in assay [3] is -1.41. In addition, in assay [4], the cytochrome c release ratio amounted to 0.66. Moreover, the inhibition of aggregation in assay [5] worked out at 65.5%.
As to `COc1ccc(C2C(=O)c3ccccc3C2=O)cc1`, in assay [1], the inhibition turned out to be 2.6%. Moreover, the score in assay [2] was found to be 0.47. The rescue above control in assay [3] was -9.34. In assay [4], the cytochrome c release ratio is 1.11. Also, the inhibition of aggregation in assay [5] was 79.6%.
For the molecule `CCn1cc(C(=O)O)c(=O)c2cnc(N3CCNCC3)nc21`, in assay [1], the inhibition is -5.14%. This molecule displayed a score in assay [2] of 1.35. The molecule further returned a rescue above control in assay [3] of 5.83. Moreover, the cytochrome c release ratio in assay [4] came to 0.98. Also, the inhibition of aggregation in assay [5] stood at 72.4%.
Consider `NC(=O)c1ncn([C@@H]2O[C@H](CO)[C@@H](O)[C@H]2O)c1O`, for which, in assay [1], the inhibition is 7.18%. In assay [2], this molecule registered a score of 1.36. Besides, the rescue above control in assay [3] is -8.77. For the same molecule, the cytochrome c release ratio in assay [4] was determined as 0.91. Besides, in assay [5], the inhibition of aggregation came to 49%.
Turning to `C[C@H]1c2cccc(O)c2C(O)=C2C(=O)[C@]3(O)C(O)=C(C(N)=O)C(=O)[C@@H](N(C)C)[C@@H]3[C@@H](O)[C@@H]21`, the inhibition in assay [1] was -6.11%. For the same molecule, in assay [2], the score was found to be 0.83. The rescue above control in assay [3] came to 0. Besides, in assay [4], the cytochrome c release ratio stood at 0.35. Further, the inhibition of aggregation in assay [5] came to 64.1%.
The like results for `Nc1ccc(C(=O)O)c(O)c1` were, in that order, -17.6%, 1.08, 7.16, 1.48 and 88.8%.
`CCOC(=O)C(C)(C)Oc1ccc(Cl)cc1`: the inhibition in assay [1] was 24.9% and 18.3%. In assay [2], the score is 0.66 and 0.84. Moreover, in assay [3], the rescue above control was -9.07 and 5.03. Besides, in assay [4], the cytochrome c release ratio was 0.65 and 0.84. In assay [5], the inhibition of aggregation was 70.5% and -5.88%.
`CCCCCCc1ccc(O)cc1O`: in assay [1], the inhibition was found to be 8.69%. The molecule further showed a score in assay [2] of 0. Further, the rescue above control in assay [3] was -4.19. Moreover, the cytochrome c release ratio in assay [4] came out at 0.54. Moreover, the inhibition of aggregation in assay [5] was 56.7%.
`NC(=O)c1ccccc1O`: in assay [1], the inhibition was -13.1%. In assay [2], this molecule returned a score of 1.55. The molecule further yielded a rescue above control in assay [3] of 9.08. In assay [4], the cytochrome c release ratio worked out at 0.7. Moreover, the inhibition of aggregation in assay [5] was determined as 78.1%.
The like results for `O=C1c2ccccc2C(=O)C1c1ccccc1` were, in that order, 16.8%, 0.9, 2.74, 0.89 and 3.03%.
The like results for `CS(=O)(=O)c1ccc([C@@H](O)[C@@H](CO)NC(=O)C(Cl)Cl)cc1` were, in that order, -7.88%, 0.79, -0.62, 0.72 and 100%.
The like results for `CCCCCCCCNC(C)C(O)c1ccc(SC(C)C)cc1` (stereo not given) were, in that order, 71.7%, -1.11, 0, 0.61 and 63%.
Take `NC(=O)c1ncn([C@@H]2O[C@H](CO)[C@@H](O)[C@H]2O)n1`: in assay [1], the inhibition turned out to be 21%. The same molecule came in with a score in assay [2] of 1.56. Besides, the rescue above control in assay [3] was -2.31. Besides, the cytochrome c release ratio in assay [4] amounted to 1.02. Besides, in assay [5], the inhibition of aggregation was 21.6%.
The like results for `COc1ccc(C(=O)c2ccccc2)c(O)c1` were, in that order, 16.9%, 0.23, 9.82, 1.17 and 35%.
As to `CCCCC1C(=O)N(c2ccccc2)N(c2ccccc2)C1=O`, the inhibition in assay [1] amounted to 9.66%. The same molecule gave a score in assay [2] of 0.64. The molecule also came in with a rescue above control in assay [3] of 2.39. The cytochrome c release ratio in assay [4] is 0.96. Besides, in assay [5], the inhibition of aggregation stood at 76%.
The like results for `CC(=O)NCCCCCC(=O)O` were, in that order, 22.1%, 1.42, -0.56, 1.37 and 74.4%.
The like results for `N[C@@H](Cc1ccc(O)c(O)c1)C(=O)O` were, in that order, -16.6%, 1.55, 6.71, 0.96 and 83.3%.
Turning to `CN(C)c1ccc(C(=C2C=CC(=[N+](C)C)C=C2)c2ccc(N(C)C)cc2)cc1`, the inhibition in assay [1] was found to be 60.7%. Moreover, the score in assay [2] is -6.36. Also, the rescue above control in assay [3] was found to be 0. Moreover, the cytochrome c release ratio in assay [4] was 1.35. In addition, the inhibition of aggregation in assay [5] amounted to 16.7%.
The like results for `O=C(O)c1ccc(S(=O)(=O)N(Cl)Cl)cc1` were, in that order, 18.5%, 1.25, 8.13, 0.74 and 56.3%.
The like results for `S=P(N1CC1)(N1CC1)N1CC1` were, in that order, 8.19%, 0.94, -0.95, 0.82 and 63.2%.
`CCN(CC)C(C)CN1c2ccccc2Sc2ccccc21` (stereo not given): the inhibition in assay [1] was -20.5%. This molecule gave a score in assay [2] of 1.11. For the same molecule, the rescue above control in assay [3] is -4.48. In assay [4], the cytochrome c release ratio amounted to 0.98. The inhibition of aggregation in assay [5] was found to be 54.5%.
Take `Cc1cc(-c2ccccc2)nnc1NCCN1CCOCC1`: in assay [1], the inhibition came out at 7.39%. In assay [2], this molecule returned a score of 1.28. This molecule also registered a rescue above control in assay [3] of 5.33. In addition, the cytochrome c release ratio in assay [4] was determined as 1.03. Also, the inhibition of aggregation in assay [5] was 66.7%.
The like results for `NC(=O)N/N=C/c1ccc([N+](=O)[O-])o1` were, in that order, 21.9%, 1.11, 14.1, 1.45 and 74.9%.
For `CC(N)CCCC(C)(C)O` (stereo not given), the inhibition in assay [1] was determined as 23.3%. This molecule yielded a score in assay [2] of 1.12. In assay [3], the rescue above control was -5.82. Besides, in assay [4], the cytochrome c release ratio came out at 0.68. For the same molecule, in assay [5], the inhibition of aggregation turned out to be 19.1%.
With `Nc1ccc(S(N)(=O)=O)cc1`, the inhibition in assay [1] was -14.5%. In assay [2], this molecule registered a score of 1.26. The rescue above control in assay [3] is 0.93. Besides, in assay [4], the cytochrome c release ratio worked out at 1.06. Besides, in assay [5], the inhibition of aggregation was determined as 81.5%.
